# According to PubChem BioAssay:
# Active and inactive are the calls of the source. Unless noted, how the calls were made is not given here.
# Key:
# [1] = test system: Wnt5a (protein binding on small-molecule microarray); assay: small molecules binding Wnt5a protein – biophysical, small-molecule microarray, 635/667 nm fluorescence, primary screen (AID 1142); conditions: 635 nm fluorescence, higher = more signal;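 further: fluorescence read at 667 nm with signal to noise per printed feature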
# [2] = ATP-based viability of Huh7 replicon cells – cell-based, CellTiter-Glo luminescence, basal, 48 h, cytotoxicity control for HCV replication inhibitor project, primary screen (AID 1143); conditions: higher = more signal, called active from +8 up or from −8 down;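 further: Huh7 hepatoma cells carrying a hepatitis C replication reporter with no stimulus; test concentration not given here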
# [3] = Pseudomonas biofilm growth suppression – PAO1 strain, BacTiter-Glo luminescence, LB-PBS, primary screen (AID 1144); conditions: P. aeruginosa PAO1 biofilm, 12 h, higher = more signal
# [4] = basal CRE-LacZ reporter activity in PC12 – cell-based, unstimulated, primary screen (AID 1145); conditions: no forskolin, luminescence, 4.5 h, higher = more signal, called active from +8 up or from −8 down
# [5] = forskolin-driven CRE-LacZ activity in PC12 – cell-based, CRE-LacZ reporter, forskolin-stimulated, primary screen (AID 1146); conditions: luminescence, 4.5 h, higher = more signal, called active from +8 up or from −8 down;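 further: PC12 cells with 6xCRE LacZ reporter stimulated by forskolin 10 µM; beta-galactosidase reporter signal reflecting CREB driven transcription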
# [6] = target: Streptavidin (Streptomyces avidinii) (UniProt P22629); assay: compounds binding control protein streptavidin – biophysical, small-molecule microarray, 635/667 nm fluorescence, artefact control for SMM compound annotation, primary screen (AID 1147); conditions: higher = more signal;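 further: signal reflects streptavidin binding to arrayed compounds as a control protein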
# [7] = probe aInhba binding on compound microarray – biochemical, small-molecule microarray, 635/667 nm fluorescence, primary screen (AID 1148); conditions: higher = more signal;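 further: score merges 667nm spot fluorescence with signal-to-noise for antibody binding to printed compounds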
# Torsin-1A (Homo sapiens) [8] = target: Torsin-1A (Homo sapiens) (UniProt O14656); assay: TOR1A wild-type binding on microarray – cell lysate, small-molecule microarray, lysate, 635/667 nm, primary screen (AID 1149); conditions: COS7 hTOR1A-WT lysate, 635 nm fluorescence, higher = more signal
# Torsin-1A (Homo sapiens) [9] = target: Torsin-1A (Homo sapiens) (UniProt O14656); assay: torsin A mutant lysate binding on microarrays – cell lysate, small-molecule microarray, COS7 lysate, 635/667 nm fluorescence, primary screen (AID 1150); conditions: COS7 hTOR1A mutant lysate, 635 nm fluorescence, higher = more signal;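 further: score pools 667 nm emission and signal to noise measuring lysate protein binding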
# [10] = test system: Sonic hedgehog protein (Shh); assay: Sonic hedgehog microarray binding compounds – biochemical, small-molecule microarray, 635/667 nm fluorescence, primary screen (AID 1151); conditions: 635 nm fluorescence, higher = more signal;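 further: Shh protein binding to compounds spotted on small-molecule microarray slides; score combines spot fluorescence intensity with signal-to-noise across triplicate slides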
# Torsin-1A (Homo sapiens), sequence (O14656 whole entry, looked up): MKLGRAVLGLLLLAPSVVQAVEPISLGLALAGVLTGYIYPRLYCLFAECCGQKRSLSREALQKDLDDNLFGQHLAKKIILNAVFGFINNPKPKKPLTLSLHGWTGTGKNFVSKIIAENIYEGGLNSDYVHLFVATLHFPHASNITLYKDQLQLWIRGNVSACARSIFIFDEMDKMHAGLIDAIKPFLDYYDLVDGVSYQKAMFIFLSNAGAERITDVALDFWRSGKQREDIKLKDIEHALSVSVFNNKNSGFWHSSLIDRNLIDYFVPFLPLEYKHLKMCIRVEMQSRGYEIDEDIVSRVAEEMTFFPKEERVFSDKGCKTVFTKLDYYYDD
# Streptavidin (Streptomyces avidinii), sequence (P22629 whole entry, looked up): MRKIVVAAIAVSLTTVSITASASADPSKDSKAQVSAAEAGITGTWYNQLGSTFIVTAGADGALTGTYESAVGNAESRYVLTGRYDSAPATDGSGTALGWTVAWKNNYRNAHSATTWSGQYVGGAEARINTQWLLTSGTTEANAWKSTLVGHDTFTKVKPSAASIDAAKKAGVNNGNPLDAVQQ
SMILES,composite z-score [1],z-score [2],z-score [3],z-score [4],z-score [5],composite z-score [6],composite z-score [7],composite z-score (Torsin-1A (Homo sapiens) [8]),composite z-score (Torsin-1A (Homo sapiens) [9]),composite z-score [10]
COC(=O)[C@@H]1N=C(c2ccc(OCCCO)cc2)O[C@@H]1C,0.186,0.0511 (inactive),-0.123 (inactive),-0.31 (inactive),0.421 (inactive),-0.69,0.0225,0.0429,-0.425,0.369
[N-]=[N+]=NCc1ccccc1[C@H]1OC(c2ccc(OCCCO)cc2)=N[C@@]1(Cc1ccccc1N=[N+]=[N-])C(=O)NCC(O)CO (stereo not given in full),0.462,-3.57 (inactive),0.401 (inactive),0.745 (inactive),-1.22 (inactive),0.9,0.346,0.256,0.301,-0.562
C=C(COC)C(=O)CC[C@@H](OC(C)=O)c1cccc(OCCO)c1,-0.124,-0.3 (inactive),0.423 (inactive),3.3 (inactive),2.95 (inactive),-1.07,-0.128,0.672,-0.708,0.358
CCCC1(C(=O)OC)C=C2C(=C(C)C(=O)C2C)CN1 (stereo not given),0.0439,0.442 (inactive),-0.473 (inactive),2.3 (inactive),2.15 (inactive),-0.381,0.0487,0.149,-0.0341,-0.552
CCCCCCCCCCC(O)C1C=CC2C(=O)N(c3ccccc3)C(=O)C2N1Nc1ccc(C#N)cc1 (stereo not given),0.525,-3.71 (inactive),-0.209 (inactive),-0.519 (inactive),0.407 (inactive),1.66,0.215,0.225,0.646,0.314
O=c1cccc(-c2ccc([N+](=O)[O-])cc2)o1,0.105,-1.88 (inactive),-0.982 (inactive),-0.882 (inactive),0.61 (inactive),0.315,0.165,-0.0842,0.376,2.19
COc1ccc(C(=O)Nc2ccc(CN3C(=O)[C@]4(O[C@H](CC(=O)N5Cc6ccccc6C[C@H]5CO)[C@@H]([Si](C)(C)c5ccc(OC)cc5)[C@@H]4C)c4ccccc43)cc2)cc1,0.307,-3.81 (inactive),0.556 (inactive),-0.011 (inactive),-0.6 (inactive),0.134,-0.132,0.851,0.93,2.04
Cc1ccc(S[C@]2(C(=O)NCc3ccccc3)CC(=O)N(C3CCCCC3)[C@@H]2c2ccc(CO)cc2I)cc1,0.301,-4.53 (inactive),-0.183 (inactive),0.389 (inactive),1.01 (inactive),1.5,-0.0221,0.0358,0.944,0.259
C=CCC(OC(C)=O)[C@@H]1[C@@H](N(Cc2cccc3ccccc23)C(=O)Cc2ccc(OC)cc2)c2cc(OCCCO)ccc2N1C(=O)c1ccc(-c2ccccc2)cc1 (stereo not given in full),-0.213,-1.22 (inactive),1.16 (inactive),0.106 (inactive),-0.375 (inactive),0.107,-0.0762,-0.452,0.0437,0.112
NC(=O)[C@H]1[C@@H]2C(=O)O[C@@H](c3ccccc3)[C@@H](c3ccccc3)N2[C@@H](c2ccc(OCCO)cc2)[C@]12C(=O)Nc1ccc(C#CCCO)cc12,0.262,-0.532 (inactive),-0.311 (inactive),-0.465 (inactive),0.776 (inactive),0.617,0.136,0.579,0.331,0.177
COc1ccc([Si](C)(C)[C@@H]2[C@@H](CC(=O)N3CCC[C@H]3CO)O[C@]3(C(=O)N(Cc4cccc(N5C(=O)COc6ccccc65)c4)c4ccccc43)[C@H]2C)cc1,0.326,-5.39 (inactive),0.425 (inactive),1.5 (inactive),-0.361 (inactive),0.554,-0.0494,0.95,0.938,1.12
C=C[C@H](C)[C@H](OC(=O)Nc1ccc(SC)cc1)c1ccc(OCCO)cc1,0.448,-3.53 (inactive),0.0722 (inactive),7.78 (inactive),1.58 (inactive),0.374,-0.0221,0.766,0.937,1.33
COc1cc(OC)c(C(O)C2C=CC3C(=O)N(Cc4ccccc4)C(=O)C3N2n2cnnc2)cc1Br (stereo not given),0.25,-3.56 (inactive),-0.664 (inactive),0.677 (inactive),-1.4 (inactive),1.22,-0.0087,2.73,2.4,0.116
CC(C)N1C(=O)C[C@@](C(=O)O)(c2ccc([N+](=O)[O-])cc2)[C@H]1c1ccc(CO)cc1,-0.0691,0.034 (inactive),1.17 (inactive),0.441 (inactive),-0.303 (inactive),-0.923,-0.0288,-0.254,-0.0237,-0.878
